Several values for one entry are separate records, joined by “and”; a condition that tells them apart may be missing. Equal values may be shown once. About 83,000 compounds went through this panel and 20% of them were active in at least one assay; those are over-represented in the sample as a whole.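 Each cell line was grown in a 96-well plate and treated with one concentration of compound for 48 hours. Values below 10 were considered active.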 Activity calls are given as the source filed them.

Common to all, as to assay: NCI-60 one-dose screen, 48 h (100 = growth as untreated, 0 = no growth, -100 = all killed)
Common to all, as to settings: 10 µM unless noted

The test system of test [1] is RPMI-8226 leukemia.
For test [2], the system named is OVCAR-8 ovarian.
Test [3] deals with OVCAR-5 ovarian.
Test [4] has as its system OVCAR-4 ovarian.
In test [5] the test system is SK-OV-3 ovarian.
Test [6] relates to IGROV1 ovarian.
Test [7] relates to OVCAR-3 ovarian.
Test [8] deals with HS 578T breast.
Test [9] deals with NCI/ADR-RES ovarian.
Test [10] concerns T-47D breast.
Test [11] concerns BT-549 breast.
For test [12], the system named is MDA-MB-435 melanoma.
Test [13] concerns SW-620 colon.
Test [14] deals with MCF7 breast.
The subject of test [15] is HCT-116 colon.
Test [16] deals with HCC-2998 colon.
The test system of test [17] is KM12 colon.
In test [18] the test system is SR leukemia.

Regarding `NC(=O)c1ccccc1OCC(O)CO` (stereo not drawn), the growth in [1] was 99% (inactive); in test [2], 104% (inactive); in test [3], 99.5% (inactive); in [4] it was 103% (inactive); in test [5], 109% (inactive); in test [6], 108% (inactive). Also, the growth in [7] is 106% (inactive); in test [8], 117% (inactive); in [9] it was 119% (inactive); in test [10] it was 130% (inactive); in [11], 109% (inactive); in test [12], 90% (inactive). The growth is 101% (inactive) in test [13]; 94.1% (inactive) in test [14]; 112% (inactive) in [15]; 114% (inactive) in [16]; 115% (inactive) in [17].

Regarding `Nc1ccc2[nH]c(-c3ccccc3)cc(=O)c2c1`, the growth in test [1] is 86.1% (inactive); in [2], 97.4% (inactive); in test [3] it was 94.8% (inactive); in test [4], 111% (inactive); in test [5] it was 98.1% (inactive); in test [6], 95.5% (inactive). In addition, the growth is 64.3% (inactive) in test [7]; 107% (inactive) in test [8]; 70.5% (inactive) in test [9]; 78% (inactive) in test [10]; 81.2% (inactive) in [11]; -21.2% (active) in [12]. The growth in test [13] was 57.6% (inactive); in test [14], 51.7% (inactive); in test [15], 81% (inactive); in test [16], 78.3% (inactive); in test [17] it was 45.2% (inactive).

On to `CN(C)c1ccc(C(Cc2ccc3ccccc3n2)Cc2ccc3ccccc3n2)cc1`, for which the growth was 39.5% (inactive) and 71% (inactive) in test [18]; 46.5% (inactive) and 91.9% (inactive) in [2]; 58.7% (inactive) and 88.9% (inactive) in [3]; 45.5% (inactive) and 79.8% (inactive) in test [4]; 36% (inactive) and 90.3% (inactive) in test [6]; 55.2% (inactive) and 79.8% (inactive) in test [7]. In addition, the growth in test [8] was 70% (inactive) and 93% (inactive); in test [9], 37.5% (inactive) and 76.3% (inactive); in test [10], 34.7% (inactive) and 74.4% (inactive); in [11] it was -3.35% (active) and 93.1% (inactive); in [12], 32.7% (inactive) and 87.1% (inactive); in test [13], 48.1% (inactive) and 79.3% (inactive). The growth is 40.8% (inactive) and 68% (inactive) in test [14]; 15.4% (inactive) and 51.6% (inactive) in [15]; 35% (inactive) and 91.1% (inactive) in test [16]; 42.1% (inactive) and 81% (inactive) in test [17].

On to `Nc1cc2c(cc1N)-c1ccccc1C2`, for which the growth in test [1] is 41.3% (inactive) and 61% (inactive); in [2], 88.9% (inactive) and 89.5% (inactive); in test [3], 122% (inactive) and 109% (inactive); in test [4], 99.5% (inactive) and 107% (inactive); in test [5], 96.9% (inactive) and 95.1% (inactive); in test [6], 58.3% (inactive) and 79.2% (inactive). Further, the growth was 98.6% (inactive) and 97.7% (inactive) in [7]; 104% (inactive) in test [8]; 89.4% (inactive) and 90.2% (inactive) in test [9]; 80.8% (inactive) and 79.5% (inactive) in test [10]; 64.1% (inactive) and 75.5% (inactive) in [11]; 91.6% (inactive) and 94.1% (inactive) in test [12]. The growth was 108% (inactive) and 100% (inactive) in test [13]; 81.2% (inactive) and 95% (inactive) in test [14]; 98.8% (inactive) and 100% (inactive) in [15]; 102% (inactive) and 90.1% (inactive) in test [16]; 90% (inactive) and 97.1% (inactive) in [17].

In the case of `CC(C(=O)O)n1cc(C#N)c(=O)[nH]c1=O` (stereo not drawn), the growth in test [18] is 93.5% (inactive) and 99.9% (inactive); in test [2], 103% (inactive) and 113% (inactive); in [3], 94.8% (inactive) and 105% (inactive); in test [4], 108% (inactive) and 110% (inactive); in [5], 102% (inactive) and 98.6% (inactive); in test [6] it was 101% (inactive) and 109% (inactive). Also, the growth is 116% (inactive) and 101% (inactive) in test [7]; 114% (inactive) and 113% (inactive) in test [8]; 106% (inactive) in test [9]; 108% (inactive) and 101% (inactive) in test [10]; 99.4% (inactive) in [11]; 101% (inactive) and 106% (inactive) in test [13]. In addition, the growth was 101% (inactive) and 93% (inactive) in [14]; 105% (inactive) in test [15]; 101% (inactive) and 104% (inactive) in test [16]; 101% (inactive) and 107% (inactive) in test [17].
